Test results as given in PubChem BioAssay.
The source made the active and inactive calls.

Assays:
[1] = biological target: Albumin (Bos taurus) (UniProt P02769); assay: compounds binding labelled BSA control protein – biochemical, small-molecule microarray, Alexa647 label, 635/667 nm fluorescence, artefact control for SMM control protein annotation, profiling panel (AID 1118); conditions: BSA-A647 binding, fluorescence 635 nm, higher = more signal;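 further: score merges 667 nm emission intensity and signal-to-noise per printed compound spot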
Sequence of Albumin (Bos taurus) (P02769 whole entry, looked up): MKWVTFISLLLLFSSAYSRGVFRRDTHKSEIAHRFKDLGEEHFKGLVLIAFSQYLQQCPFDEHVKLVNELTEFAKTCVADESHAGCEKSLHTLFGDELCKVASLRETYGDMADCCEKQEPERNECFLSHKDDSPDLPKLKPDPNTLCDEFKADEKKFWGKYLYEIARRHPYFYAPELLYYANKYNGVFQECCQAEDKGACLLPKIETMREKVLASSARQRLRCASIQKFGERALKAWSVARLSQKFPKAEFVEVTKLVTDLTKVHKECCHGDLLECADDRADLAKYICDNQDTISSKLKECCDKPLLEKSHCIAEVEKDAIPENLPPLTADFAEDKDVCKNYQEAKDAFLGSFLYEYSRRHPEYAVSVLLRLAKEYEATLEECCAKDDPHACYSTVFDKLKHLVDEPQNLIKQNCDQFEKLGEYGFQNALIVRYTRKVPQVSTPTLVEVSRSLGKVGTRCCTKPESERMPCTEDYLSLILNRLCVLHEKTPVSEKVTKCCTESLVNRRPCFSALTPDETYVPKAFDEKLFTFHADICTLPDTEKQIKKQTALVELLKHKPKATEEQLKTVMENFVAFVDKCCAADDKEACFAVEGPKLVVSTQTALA

[2] = probe aXIP binding to arrayed compounds – biochemical, NeuroSMM set, 635/667 nm fluorescence, primary screen (AID 1119); conditions: small-molecule microarray, higher = more signal, called active from +8 up or from −8 down;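 further: probe is the protein aXip251-270 applied at 1 µg/mL to compound-printed slides; binding of probe to printed compounds measured as 667 nm fluorescence plus signal to noise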
[3] = probe aNOTCH3 binding on compound microarray – biochemical, small-molecule microarray, 635/667 nm fluorescence, primary screen (AID 1120); conditions: higher = more signal;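 further: probe is a biotin-tagged antibody raised against NOTCH3 rather than NOTCH3 protein; score merges spot fluorescence near 667 nm with spot signal to noise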
[4] = probe aNOTCH2 binding on compound microarray – biochemical, small-molecule microarray, 635/667 nm fluorescence, primary screen (AID 1121); conditions: higher = more signal;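 further: score merges feature fluorescence read at 667 nm with its signal to noise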
[5] = biological target: Carbonic anhydrase 2 (Homo sapiens) (UniProt P00918); assay: compounds binding carbonic anhydrase 2 – biochemical, small-molecule microarray, Alexa647-labelled CAII, profiling panel (AID 1122); conditions: CAII-A647 binding fluorescence, higher = more signal
[6] = COS7 lysate on small-molecule microarray, probe aHis, 635 nm (AID 1123); conditions: COS7 cell lysate, fluorescence, higher = more signal;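 further: z-score combines 667nm fluorescence intensity with signal-to-noise per printed compound spot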
[7] = probe aLAP1 signal on lysate-treated microarray – cell lysate, small-molecule microarray, COS7 lysate, primary screen (AID 1124); conditions: probe aLAP1, fluorescence, higher = more signal;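 further: lysate comes from COS7 cells expressing LAP1 and is applied at 0.3 µg/mL; score merges spot fluorescence near 667 nm with signal-to-noise over triplicate slides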
[8] = system: Sam68 (KHDRBS1); assay: compounds binding KHDRBS1 protein – biochemical, small-molecule microarray, 635 nm fluorescence, primary screen (AID 1125); conditions: higher = more signal;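 further: score merges 667 nm channel intensity with signal to noise over triplicate slides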
[9] = system: Chordin-like protein 2 (CHRDL2); assay: compounds binding chordin-like 2 – biochemical, small-molecule microarray, 635 nm fluorescence, primary screen (AID 1126); conditions: fluorescence 635 nm, higher = more signal;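 further: printed compound slides probed with Chrdl2 protein at 4 µg/mL for 1 h at 4 C; score merges 667 nm emission intensity with signal to noise over three replicate slides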
[10] = biological target: Concanavalin-A (Canavalia ensiformis) (UniProt P02866); assay: compounds binding concanavalin A lectin – biochemical, small-molecule microarray, Alexa647 label, 635 nm, artefact control for SMM control protein annotation, primary screen (AID 1127); conditions: ConA-A647 binding fluorescence, higher = more signal;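 further: z combines 667 nm emission intensity with signal-to-noise across three replicate slides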
Sequence of Concanavalin-A (Canavalia ensiformis) (P02866 whole entry, looked up): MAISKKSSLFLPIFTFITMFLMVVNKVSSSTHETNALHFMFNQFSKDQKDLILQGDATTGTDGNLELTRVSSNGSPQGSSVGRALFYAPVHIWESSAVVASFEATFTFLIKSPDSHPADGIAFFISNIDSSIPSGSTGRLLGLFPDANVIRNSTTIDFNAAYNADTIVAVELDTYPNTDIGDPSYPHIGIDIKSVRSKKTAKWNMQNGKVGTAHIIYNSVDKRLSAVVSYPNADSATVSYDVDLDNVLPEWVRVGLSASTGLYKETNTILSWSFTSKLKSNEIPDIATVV

[11] = compounds binding Alexa647 anti-His antibody – biochemical, small-molecule microarray, 635 nm fluorescence, artefact control for SMM control protein annotation, primary screen (AID 1128); conditions: higher = more signal;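 further: score merges feature fluorescence with signal-to-noise for each printed compound spot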
[12] = system: Human papillomavirus type 1a E7 protein (residues 1-88); assay: HPV1a E7 small-molecule binders, primary screen, biochemical, small-molecule microarray, residues 1-88, 635 nm (AID 1129); conditions: small-molecule microarray binding, fluorescence 635 nm; higher = more signal
[13] = biological target: Focal adhesion kinase 1 (Homo sapiens) (UniProt Q05397); assay: PTK2 protein binding on printed compound slides – biochemical, small-molecule microarray, 635/667 nm fluorescence, BSA, DTT, primary screen (AID 1130); conditions: 635 nm fluorescence, higher = more signal;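 further: composite of spot emission at 667 nm and signal to noise over triplicate slides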
Sequence of Focal adhesion kinase 1 (Homo sapiens) (Q05397 whole entry, looked up): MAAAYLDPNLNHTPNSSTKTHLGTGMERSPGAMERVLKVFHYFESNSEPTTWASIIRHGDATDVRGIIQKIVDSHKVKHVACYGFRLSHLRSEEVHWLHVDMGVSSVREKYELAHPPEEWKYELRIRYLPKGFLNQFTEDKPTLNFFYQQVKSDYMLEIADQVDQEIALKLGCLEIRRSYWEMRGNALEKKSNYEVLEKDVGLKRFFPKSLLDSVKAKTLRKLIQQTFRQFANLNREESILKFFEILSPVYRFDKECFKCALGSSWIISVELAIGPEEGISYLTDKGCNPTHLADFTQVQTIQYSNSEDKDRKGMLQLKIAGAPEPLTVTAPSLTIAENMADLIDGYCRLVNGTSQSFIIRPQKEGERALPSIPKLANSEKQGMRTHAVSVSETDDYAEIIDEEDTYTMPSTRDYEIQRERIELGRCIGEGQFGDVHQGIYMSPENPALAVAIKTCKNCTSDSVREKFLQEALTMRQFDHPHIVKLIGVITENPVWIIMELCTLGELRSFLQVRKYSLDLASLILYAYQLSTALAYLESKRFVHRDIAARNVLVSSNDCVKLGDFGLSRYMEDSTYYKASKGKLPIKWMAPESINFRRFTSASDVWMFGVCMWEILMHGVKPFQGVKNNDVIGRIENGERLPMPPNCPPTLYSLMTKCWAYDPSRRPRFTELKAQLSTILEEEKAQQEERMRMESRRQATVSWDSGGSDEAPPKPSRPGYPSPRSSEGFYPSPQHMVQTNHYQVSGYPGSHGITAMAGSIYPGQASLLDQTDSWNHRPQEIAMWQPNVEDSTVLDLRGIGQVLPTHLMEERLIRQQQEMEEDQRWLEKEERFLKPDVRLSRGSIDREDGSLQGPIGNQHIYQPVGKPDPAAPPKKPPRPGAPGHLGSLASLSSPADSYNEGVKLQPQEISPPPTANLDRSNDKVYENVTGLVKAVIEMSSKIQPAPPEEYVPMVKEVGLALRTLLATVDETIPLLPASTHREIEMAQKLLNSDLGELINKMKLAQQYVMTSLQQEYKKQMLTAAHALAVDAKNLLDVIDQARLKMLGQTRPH

[14] = system: Fibrinogen (Alexa647-labelled); assay: Alexa647-fibrinogen binding to printed small molecules – biochemical, small-molecule microarray, 635/667 nm fluorescence, artefact control for SMM control-protein annotation, profiling panel (AID 1131); conditions: fibrinogen-A647 binding fluorescence, higher = more signal;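 further: z-score merges 667 nm fluorescence with per-spot signal-to-noise over triplicate slides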
[15] = biological target: Follistatin (Homo sapiens) (UniProt P19883); assay: FST protein binding to printed compounds – biochemical, small-molecule microarray, 635/667 nm fluorescence, primary screen (AID 1132); conditions: 635 nm fluorescence, higher = more signal
Sequence of Follistatin (Homo sapiens) (P19883 whole entry, looked up): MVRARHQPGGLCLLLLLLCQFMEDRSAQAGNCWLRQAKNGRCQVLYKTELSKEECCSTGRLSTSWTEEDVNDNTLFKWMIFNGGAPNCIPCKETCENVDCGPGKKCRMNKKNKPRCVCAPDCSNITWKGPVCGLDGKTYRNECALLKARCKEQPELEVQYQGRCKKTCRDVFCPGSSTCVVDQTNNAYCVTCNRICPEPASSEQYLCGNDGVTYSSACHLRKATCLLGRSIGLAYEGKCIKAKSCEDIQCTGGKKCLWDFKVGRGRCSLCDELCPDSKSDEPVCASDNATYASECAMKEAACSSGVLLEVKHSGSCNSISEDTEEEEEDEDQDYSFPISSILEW

[16] = biological target: Fibroblast growth factor 2 (Homo sapiens) (UniProt P09038); assay: basic fibroblast growth factor binding to printed compounds – biochemical, small-molecule microarray, 635/667 nm fluorescence, primary screen (AID 1133); conditions: FGF2, fluorescence 635/667, higher = more signal
Sequence of Fibroblast growth factor 2 (Homo sapiens) (P09038 whole entry, looked up): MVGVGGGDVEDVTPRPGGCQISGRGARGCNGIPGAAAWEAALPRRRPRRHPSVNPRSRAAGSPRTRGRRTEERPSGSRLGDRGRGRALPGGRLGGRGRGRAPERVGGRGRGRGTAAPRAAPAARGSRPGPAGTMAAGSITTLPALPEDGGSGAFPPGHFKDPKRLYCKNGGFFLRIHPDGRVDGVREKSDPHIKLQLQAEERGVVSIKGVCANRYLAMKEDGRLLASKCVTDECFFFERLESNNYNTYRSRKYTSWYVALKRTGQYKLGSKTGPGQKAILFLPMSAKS

[17] = JC-1 mitochondrial potential readout, lung cancer cells – cell-based, A549, JC-1 fluorescence, basal, 24 h, 100 nL, profiling panel (AID 1138); conditions: higher = more signal;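 further: A549 lung adenocarcinoma cells under basal conditions with no added stimulus; test concentration not given here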
[18] = system: Lefty1; assay: Lefty1 protein binding to printed compounds – biochemical, small-molecule microarray, 635/667 nm fluorescence, primary screen (AID 1139); conditions: fluorescence 635/667, higher = more signal
[19] = system: wheat germ agglutinin (Triticum aestivum), Alexa647-labelled; assay: Alexa647-WGA lectin binding to printed small molecules – biochemical, small-molecule microarray, 635/667 nm fluorescence, artefact control for SMM control-protein annotation, profiling panel (AID 1140); conditions: WGA-A647 binding, 635 nm fluorescence, higher = more signal;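 further: score merges 667 nm feature emission with signal to noise over triplicate slides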
[20] = biological target: Luciferin 4-monooxygenase (Photinus pyralis) (UniProt P08659); assay: inhibition of purified Photinus pyralis luciferase – biochemical, luminescence, purified enzyme, 2006 set, primary screen (AID 1141); conditions: purified firefly luciferase, SteadyGlo luminescence, 30 min; higher = more signal, called active from +8 up or from −8 down;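 further: cell-free assay with purified firefly luciferase at 100 ng per well in PBS; test concentration not given here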
Sequence of Luciferin 4-monooxygenase (Photinus pyralis) (P08659 whole entry, looked up): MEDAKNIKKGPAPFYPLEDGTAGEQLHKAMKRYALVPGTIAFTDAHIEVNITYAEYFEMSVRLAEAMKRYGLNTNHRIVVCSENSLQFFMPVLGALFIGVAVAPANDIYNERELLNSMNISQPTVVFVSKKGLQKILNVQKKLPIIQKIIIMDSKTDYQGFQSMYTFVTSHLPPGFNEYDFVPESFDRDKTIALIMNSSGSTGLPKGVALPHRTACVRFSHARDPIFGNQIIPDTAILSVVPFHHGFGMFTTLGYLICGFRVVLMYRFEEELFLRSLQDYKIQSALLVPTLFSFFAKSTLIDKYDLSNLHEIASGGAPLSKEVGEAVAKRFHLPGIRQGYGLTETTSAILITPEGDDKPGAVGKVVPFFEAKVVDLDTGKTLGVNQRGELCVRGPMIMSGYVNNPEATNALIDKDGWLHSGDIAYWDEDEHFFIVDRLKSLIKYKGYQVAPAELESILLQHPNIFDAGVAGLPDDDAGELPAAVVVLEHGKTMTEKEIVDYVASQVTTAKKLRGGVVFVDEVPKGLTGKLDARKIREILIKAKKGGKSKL

| SMILES | composite z-score [1] | composite Z-score [2] | composite z-score [3] | composite z-score [4] | composite z-score [5] | composite z-score [6] | composite z-score [7] | composite z-score [8] | composite z-score [9] | composite z-score [10] | composite z-score [11] | composite z-score [12] | composite z-score [13] | composite z-score [14] | composite z-score [15] | composite z-score [16] | z-score [17] | composite z-score [18] | composite z-score [19] | z-score [20] |
| --- | --- | --- | --- | --- | --- | --- | --- | --- | --- | --- | --- | --- | --- | --- | --- | --- | --- | --- | --- | --- |
| CO[C@H]1O[C@H](CO)[C@@H](OC(=O)Nc2ccccc2)[C@H](OC(=O)Nc2ccccc2-c2ccccc2)[C@H]1OC(=O)Nc1ccccc1-c1ccccc1 | 0.925 | 0.563 (inactive) | -0.0903 | -0.103 | 0.556 | 1.63 | 0.463 | 1.3 | -0.159 | 1.19 | 2.03 | 1.23 | 1.17 | 0.903 | 0.754 | 0.292 | -1.05 | 0.601 | 1.19 | -0.864 (inactive) |
| COc1ccc(C#Cc2ccc3c(c2)[C@]2(C(=O)N3)[C@H](c3ccc(O)cc3)N3[C@H](c4ccccc4)[C@H](c4ccccc4)OC(=O)[C@H]3[C@@H]2C(N)=O)cc1 | -0.524 | 1.08 (inactive) | -0.299 | -0.147 | 0.662 | 1.25 | 0.0742 | 0.278 | -1.54 | -0.211 | 2.17 | -0.0669 | 0.627 | -0.063 | -0.482 | -0.617 | -1.59 | -0.9 | -0.0907 | -1.44 (inactive) |
| C=C(C(=O)CC[C@@H](OC(C)=O)c1ccccc1OCCO)C(C)C | -0.952 | 0.222 (inactive) | -0.0647 | -0.167 | 0.664 | -0.152 | -0.0507 | -0.247 | -0.38 | -0.779 | 0.138 | -1.28 | -0.485 | -0.314 | 0.164 | 0.398 | 1.29 | 0.342 | -0.242 | -1.35 (inactive) |
| COC(=O)[C@@]1(CCC(=O)OC(C)(C)C)COC(c2ccc(OCCCO)cc2)=N1 | -1.01 | -0.378 (inactive) | -0.239 | -0.147 | 0.558 | 0.214 | 0.993 | -0.724 | -2.22 | -1.8 | -1.22 | -1.66 | -0.15 | -2.51 | -2.21 | -1.64 | -0.122 | -2.55 | -1.57 | -1.4 (inactive) |
| O=C(NO)[C@]1(Cc2ccccc2)N=C(c2ccc(OCCCO)cc2)O[C@@H]1c1ccccc1 | 0.847 | -0.876 (inactive) | -0.183 | -0.0909 | 0.678 | -0.359 | 0.0192 | -0.32 | -0.671 | -1.06 | -0.0837 | 0.0707 | -1 | 0.141 | -0.248 | -0.0928 | 2.09 | -0.458 | 0.162 | -2.34 (inactive) |
| COc1c(C)cc(-c2cc3c(c(CCc4ccccc4)n2)[Si](C(C)C)(C(C)C)OC3)cc1C | -0.296 | 0.0537 (inactive) | 0.0179 | 0.0049 | 0.2 | 0.614 | 0.427 | 1.07 | 0.0922 | -0.17 | -0.611 | 0.654 | 0.158 | -0.074 | 0.483 | 0.0057 | 2.24 | 0.251 | -0.442 | -0.374 (inactive) |
| C=CCNC(=O)[C@@H]1[C@H]2C(=O)O[C@H](c3ccccc3)[C@H](c3ccccc3)N2[C@H](c2ccc(O)cc2)[C@@]12C(=O)Nc1ccc(C#Cc3ccc(OC)cc3)cc12 | 0.29 | 0.422 (inactive) | 0.0563 | -0.0451 | 0.31 | 0.928 | 0.482 | 1.32 | -0.0134 | 1.12 | 1.11 | 1.2 | 0.552 | 0.924 | 1.03 | 0.363 | -1.18 | 0.849 | 1.14 | -0.968 (inactive) |
| O=C1c2ccccc2C(=O)c2cc([C@H]3Oc4ccccc4S(=O)(=O)N4CCC[C@@H]34)ccc21 | -0.791 | -0.228 (inactive) | -0.227 | -0.0933 | -0.157 | -0.319 | -0.235 | -1.02 | -0.504 | -2.59 | -1.02 | -0.551 | -0.953 | -0.91 | -1.07 | -0.533 | 1.18 | -0.534 | -1.26 | -1.04 (inactive) |
| CCCC[C@@H](O)C1=C(C)C[C@H]2C(=O)N(C)C(=O)[C@H]2[C@H]1CO | 0.799 | 0.475 (inactive) | -0.132 | -0.112 | 0.804 | 0.48 | -0.198 | 0.705 | -0.0576 | 0.0354 | 0.33 | -0.196 | 0.116 | 0.173 | 0.186 | 0.41 | 1.52 | 0.776 | 1.12 | -1.41 (inactive) |
| CC(=O)NCCCC[C@@H]1NC(=O)[C@@H]2C[C@H](C(=O)O)[C@H](c3cccc(OCCO)c3)N2C1=O | -1.33 | 0.274 (inactive) | -0.126 | -0.146 | 0.276 | 0.348 | 0.0927 | 1.34 | 1.31 | 1.15 | 2 | 1.07 | 0.341 | 0.041 | 1.35 | 1.73 | 1.2 | 1.42 | 0.795 | -1.16 (inactive) |
